Test results published in the supplement of paper PMC6522484.
Where a name gives a salt, the structure may show the parent alone. ± gives the standard deviation of the averaged measurements.

Assays:
DLD1 [1] = experiment: cell viability (CellTiter-Glo) relative to plate median (fraction of plate median); higher = more viable cells; conditions: 10 µM, treatment time 24 h
In short: (§1)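 Each value averages two independent replicates in which the well signal was normalised to the plate median (webcellHTS2, additive, without log transformation). The signal was firefly luciferase or CellTiterGlo luminescence, read on parallel plates with a Tecan F500. The cells were colorectal cancer lines with stable lentiviral TCF/Wnt firefly luciferase reporters in 384-well plates, dosed 24 h after seeding with kinase inhibitor library compounds at a final 10 µM for 24 h.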

HCT116 [2] = experiment: as above; conditions: 10 µM; treatment time 24 h; reporter: TCF4/Wnt
In short: as §1

SW480 [3] = experiment: as above; conditions: 10 µM; treatment time 24 h; reporter: 7TFP
In short: as §1

DLD1 [4] = experiment: TCF/Wnt firefly luciferase reporter signal relative to plate median (fraction of plate median); higher = higher Wnt reporter signal; conditions: 10 µM, treatment time 24 h
In short: as §1

HCT116 [5] = experiment: as above; conditions: 10 µM; treatment time 24 h; reporter: TCF4/Wnt
In short: as §1

SW480 [6] = experiment: as above; conditions: 10 µM; treatment time 24 h; reporter: 7TFP
In short: as §1

| Compound | cell viability (DLD1 [1]; reporter: 7TFP) | cell viability (DLD1 [1]; reporter: TCF4/Wnt) | cell viability (HCT116 [2]) | cell viability (SW480 [3]) | TCF/Wnt firefly luciferase reporter signal (DLD1 [4]; reporter: 7TFP) | TCF/Wnt firefly luciferase reporter signal (DLD1 [4]; reporter: TCF4/Wnt) | TCF/Wnt firefly luciferase reporter signal (HCT116 [5]) | TCF/Wnt firefly luciferase reporter signal (SW480 [6]) |
| --- | --- | --- | --- | --- | --- | --- | --- | --- |
| CC(C)CC(=O)Nc1n[nH]c2c1CN(C(=O)C1CCN(C)CC1)C2(C)C | 1.07 ± 0.028 | 1.27 ± 0.15 | 0.793 ± 0.13 | 1.32 ± 0.071 | 1.33 ± 0.26 | 2.31 ± 0.37 | 0.193 ± 0.053 | 0.836 ± 0.064 |
| C[C@]1(O)C[C@@H](c2nc(-c3ccc4ccc(-c5ccccc5)nc4c3)c3c(N)nccn32)C1 [Linsitinib (OSI-906)] | 0.876 ± 0.018 | 0.856 ± 0.15 | 0.82 ± 0.0099 | 0.995 ± 0.021 | 1.11 ± 0.078 | 1.33 ± 0.23 | 1.29 ± 0.12 | 1.27 ± 0.057 |
| Cc1cc2c(F)c(Oc3ncnn4cc(OC[C@@H](C)O)c(C)c34)ccc2[nH]1 | 0.958 ± 0.13 | 1.01 ± 0.028 | 1.16 ± 0.014 | 0.942 ± 0.021 | 0.846 ± 0.22 | 1.05 ± 0.13 | 0.961 ± 0.11 | 0.978 ± 0.031 |
| O=C1NC(=O)/C(=C\c2ccc3nccnc3c2)S1 | 1 ± 0.038 | 1.04 ± 0.063 | 1.04 ± 0.042 | 0.854 ± 0.055 | 1.38 ± 0.05 | 1.48 ± 0.021 | 1.96 ± 0.18 | 1.3 ± 0.33 |
| CC(C)n1nc(-c2ccc3oc(N)nc3c2)c2c(N)ncnc21 | 0.832 ± 0.15 | 0.916 ± 0.016 | 0.624 ± 0.1 | 1.04 ± 0.072 | 0.341 ± 0.062 | 0.509 ± 0.071 | 0.569 ± 0.26 | 0.704 ± 0.15 |
| COc1cc2nccc(Oc3ccc(NC(=O)Nc4cc(C)on4)c(Cl)c3)c2cc1OC [Tivozanib (AV-951)] | 0.936 ± 0.09 | 0.997 ± 0.033 | 1.11 ± 0.021 | 1.07 ± 0.021 | 0.755 ± 0.0078 | 0.726 ± 0.046 | 1.15 ± 0.099 | 0.775 ± 0.32 |
| Cc1cc(Nc2nc(N[C@@H](C)c3ccc(F)cc3)c(C#N)cc2F)n[nH]1 | 0.875 ± 0.17 | 0.843 ± 0.062 | 0.831 ± 0.015 | 1.02 ± 0.035 | 1.14 ± 0.23 | 1.15 ± 0.25 | 1.22 ± 1.1 | 0.804 ± 0.38 |
| Cc1ccc(Nc2nccc(N(C)c3ccc4c(C)n(C)nc4c3)n2)cc1S(N)(=O)=O [Pazopanib HCl] | 1.11 ± 0.23 | 1.03 ± 0.073 | 1.065 ± 0.0071 | 0.846 ± 0.018 | 1.125 ± 0.0071 | 1.06 ± 0.19 | 1.14 ± 0.028 | 0.931 ± 0.087 |
| Fc1cc(-c2cccc3ncc(-c4cnn(C5CCNCC5)c4)nc23)cc(F)c1CN1CCOCC1 | 0.974 ± 0.14 | 0.981 ± 0.055 | 1.01 ± 0.055 | 1.05 ± 0.12 | 1.04 ± 0.19 | 1.02 ± 0.089 | 0.967 ± 0.076 | 1.52 |
| CC(C)(C)c1cc(NC(=O)Nc2ccc(-c3cn4c(n3)sc3cc(OCCN5CCOCC5)ccc34)cc2)no1 [Quizartinib (AC220)] | 0.994 ± 0.19 | 0.989 ± 0.086 | 1.15 ± 0.11 | 1.095 ± 0.0071 | 0.789 ± 0.4 | 1.04 ± 0.014 | 1.22 ± 0.18 | 1.26 ± 0.021 |
| O=C(Nc1ccc(OC(F)(F)F)cc1)c1sccc1NCc1ccnc2ccccc12 | 1.01 ± 0.023 | 0.924 ± 0.025 | 1.21 ± 0.035 | 0.971 ± 0.13 | 1.08 ± 0.15 | 0.97 ± 0.085 | 0.842 ± 0.62 | 0.864 ± 0.48 |
| Clc1ccc(Nc2nnc(Cc3ccncc3)c3ccccc23)cc1 [Vatalanib dihydrochloride (PTK787)] | 0.9675 ± 0.0021 | 0.978 ± 0.011 | 1.08 ± 0.13 | 0.925 ± 0.011 | 0.852 ± 0.038 | 0.965 ± 0.13 | 0.899 ± 0.11 | 0.957 ± 0.089 |
| C#Cc1cccc(Nc2ncnc3cc(OCCOC)c(OCCO)cc23)c1 [OSI-420 (Desmethyl Erlotinib)] | 0.993 ± 0.038 | 0.954 ± 0.011 | 1.075 ± 0.0071 | 0.987 ± 0.047 | 0.826 ± 0.023 | 0.927 ± 0.12 | 0.465 ± 0.3 | 0.668 ± 0.39 |
| Cc1ccc(-n2nc(C(C)(C)C)cc2NC(=O)Nc2ccc(OCCN3CCOCC3)c3ccccc23)cc1 [BIRB 796 (Doramapimod)] | 1.15 ± 0.057 | 1.12 ± 0.17 | 1.06 ± 0.096 | 0.975 ± 0.064 | 0.984 ± 0.0028 | 1.05 ± 0.17 | 1.18 ± 0.22 | 1.07 ± 0.078 |
| C[C@@H]1COC(Nc2ccc3ncnc(Nc4ccc(OCc5nccs5)c(Cl)c4)c3c2)=N1 | 0.932 ± 0.12 | 0.973 ± 0.028 | 1.055 ± 0.0071 | 0.988 ± 0.031 | 1.14 ± 0.18 | 1.51 ± 0.45 | 1.52 ± 0.042 | 1.22 ± 0.25 |
| Cc1ccc(NC(=O)c2ccc(CN3CCN(C)CC3)cc2)cc1Nc1nccc(-c2cccnc2)n1 [Imatinib Mesylate] | 0.9835 ± 0.0064 | 0.907 ± 0.17 | 0.91 ± 0.024 | 0.984 ± 0.066 | 2.07 ± 0.14 | 1.51 ± 0.4 | 1.32 ± 0.47 | 1.73 ± 0.15 |
| Nc1ncnc2c1c(-c1cccc(OCc3ccccc3)c1)cn2C1CC(CN2CCCC2)C1 (stereo unspecified) | 0.77 ± 0.15 | 0.809 ± 0.088 | 0.67 ± 0.095 | 0.952 ± 0.15 | 0.627 ± 0.15 | 0.755 ± 0.047 | 0.75 ± 0.29 | 0.895 ± 0.33 |
| CCCCOc1c(C(=O)c2c(F)cc(C)cc2F)c[nH]c2nncc1-2 | 1.075 ± 0.0071 | 1.02 | 1.13 ± 0.085 | 0.862 ± 0.067 | 0.489 ± 0.005 | 0.617 ± 0.071 | 0.879 ± 0.098 | 0.391 ± 0.12 |
| Nc1nccc(Oc2ccc(NC(=O)c3c[nH]cc(-c4ccc(F)cc4)c3=O)cc2F)c1Cl | 1.16 ± 0.22 | 1.01 ± 0.069 | 1.12 ± 0.2 | 0.886 ± 0.018 | 1.07 ± 0.17 | 0.826 ± 0.016 | 0.766 ± 0.32 | 0.549 ± 0.27 |
| N#CC[C@H](C1CCCC1)n1cc(-c2ncnc3[nH]ccc23)cn1 | 1.115 ± 0.0071 | 1.13 ± 0.057 | 1.09 | 0.9755 ± 0.0021 | 1.05 ± 0.15 | 1.025 ± 0.0071 | 1.13 ± 0.042 | 1.09 ± 0.042 |
| Cc1cc(Nc2cc(N3CCN(C)CC3)nc(Sc3ccc(NC(=O)C4CC4)cc3)n2)n[nH]1 [VX-680 (MK-0457, Tozasertib)] | 1.12 ± 0.18 | 0.975 ± 0.078 | 1.02 ± 0.028 | 1.16 ± 0.021 | 0.773 ± 0.0014 | 0.776 ± 0.057 | 1.56 ± 0.13 | 1.11 ± 0.23 |
| COc1cc(Nc2ncc(F)c(Nc3ccc4c(n3)N(COP(=O)(O)O)C(=O)C(C)(C)O4)n2)cc(OC)c1OC | 0.895 ± 0.046 | 0.896 ± 0.073 | 0.8 ± 0.055 | 0.919 ± 0.028 | 0.86 ± 0.098 | 0.919 ± 0.089 | 2.02 ± 1.6 | 0.588 ± 0.28 |
